Each structure is given as a SMILES string. Results filed as inconclusive are left out. Active and inactive are the calls of the source.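 The calls were made as follows, unless noted: active = percent response above a set limit, the screen-wide mean plus 3 SD (cut at about 130% in these data); inactive = the rest.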

As a reminder, the inhibition is the change of the read-out against control, counted positive when it falls.

Assay [1] can be described thus: rapamycin-like changes in RPL19A-GFP expression – cell-based, S. cerevisiae, multiplex flow cytometry, primary screen (AID 1862; in the data active = percent of DMSO control GFP below about 86%;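 also: lower values mimic rapamycin by blocking the RPL19A rise seen in DMSO cells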). Conditions: S. cerevisiae RPL19A-GFP strain, flow cytometry fluorescence, 3 h; at 10 µM; stronger effect = lower value. On the technique in general: A flow cytometer gives signals particle by particle.
The nature of assay [2]: TOR pathway GLN3 branch reporter MEP2-GFP changes – S. cerevisiae, multiplex flow cytometry, primary screen (AID 1867;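 active = GFP response, as percent of the DMSO control, above the screen-wide mean plus 3 SD, about 139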;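 also: median GFP channel fluorescence of barcode-gated MEP2-GFP cells measured by flow cytometry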). The conditions noted are these: S. cerevisiae MEP2-GFP strain, 3 h, at 10 µM, stronger effect = higher value, 100% means same as DMSO wells.
Assay [3] in a line: TOR pathway RTG branch CIT2 reporter changes – S. cerevisiae, GFP fusion, multiplex flow cytometry, primary screen (AID 1870).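 Also: barcoded CIT2-GFP strain pooled with four other GFP strains with rapamycin as positive control; median GFP fluorescence per well over plate mean of DMSO wells so 100% = DMSO.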 The conditions noted are these: S. cerevisiae CIT2-GFP expression, 3 h, at 10 µM, stronger effect = higher value.
The nature of assay [4]: TOR pathway LAP4-GFP level changes – S. cerevisiae, multiplex flow cytometry, primary screen (AID 1873;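 active = GFP signal, as percent of the solvent control, above the screen mean plus 3 SD, about 149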). Conditions: S. cerevisiae LAP4-GFP expression, 3 h, at 10 µM, stronger effect = higher value.
Assay [5] in a line: yeast AGP1-GFP level changes, GLN3 branch – cell-based, multiplex flow cytometry, S. cerevisiae, primary screen (AID 1887;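 active = GFP signal above the screen-wide mean plus 3 SD, that is over about 124.5% of the solvent control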;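 also: AGP1-GFP fusion strain of S. cerevisiae within a five-strain barcoded multiplex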). The conditions noted are these: 3 h, at 10 µM, stronger effect = higher value.
Assay [6] in a line: reduced mouse 2C T cell binding to pMHC/ICAM-1 vesicles – MLPCN validation set, flow cytometry, LFA-1/ICAM-1 modulator project, pilot screen (AID 2523;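 active = response below a set limit, under 55% cells CD8-positive and vesicle-bound, and CD8 cells' 90th-percentile brightness under 279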;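 as to vesicle binding response: mean PE anti-B7-1 fluorescence of CD8+ cells relative to row control; 100% = QL9-loaded vesicles with DMSO vehicle in the same plate row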). Conditions: 2C mouse CD8+ T cells, at 7 µM, stronger effect = lower value; double positive events: measured here: CD8+/vesicle+ event percentage.
Assay [7] deals with Integrin beta-1 (Homo sapiens) + Integrin alpha-4 (Homo sapiens) (UniProt P13612+P05556). Put plainly: alpha4beta1 integrin LIBS antibody binding reduction – U937 cells, HUTS-21 mAb, flow cytometry, validation set, VLA-4 allosteric modulator project, pilot screen (AID 2674;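 active = inhibition above 50%, about 3 SD of the validation set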;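 also: antibody binding induced by the VLA-4 ligand LDV present at three times its Kd; 0% = LDV ligand with antibody and no compound and 100% = antibody without LDV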). Conditions: HUTS-21 LIBS mAb binding, at 6.7 µM, stronger effect = higher value, binding induced by LDV ligand.
A short description of assay [8]: calorie-restriction mimetic ROS inhibitors, yeast – validation compound set, pilot screen (AID 2706;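 active = superoxide response below 65% of plate, a cut near 3 SD across the whole screen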;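 also: yeast exposed to compound for one week at 30 degrees C before staining; 100% = mean of all compound wells on the same plate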). The conditions noted are these: S. cerevisiae aging, superoxide DHE fluorescence; at 10 µM; stronger effect = lower value.
For assay [9], the target named is Beta-adrenergic receptor kinase 1 (Homo sapiens) (UniProt P25098). Briefly: GRK2 binders displacing RNA aptamer, biochemical, validation, human GRK2, bead flow cytometry (AID 488806;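 active = aptamer binding inhibition above 30%, about 3 SD of noise from non-fluorescent compounds; inactive = inhibition at or below 30%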). Conditions: bead-bound GRK2, FAM-aptamer displacement, at 10 µM, stronger effect = higher value.
Assay [10] concerns the target Beta-2 adrenergic receptor (Homo sapiens) (UniProt P07550). Briefly: agonist-induced loss of surface beta2AR – cell-based, FAP fluorogen, flow cytometry, validation set, pilot screen (AID 504459;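 active = percent response above 42, roughly 3 SD of non-fluorescent test compounds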;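 also: agonist-driven loss of surface beta2AR via internalization measured by FAP dye flow cytometry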). Conditions: Am2.2-beta2AR cells, at 10 µM, stronger effect = higher value.
Assay [11] has as its target AP-2 complex subunit beta (Homo sapiens) (UniProt P63010). Briefly: beta-arrestin/AP2 interaction blockers – biochemical, validation set, GST-AP2 beads, flow cytometry, pilot screen (AID 504541;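 active = inhibition above 54%, about 3 SD of non-fluorescent compounds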;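 also: AP2 carries R879A mutation and is captured from E. coli lysate; bead-bound FITC arrestin peptide fluorescence measuring arrestin peptide binding to AP2; 0% = DMSO wells and 100% = excess unlabeled arrestin peptide control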). The conditions noted are these: FITC arrestin peptide, at 10 µM, stronger effect = higher value, AP2 beta2 appendage fragment, R879A mutant.
The nature of assay [12]: cytosolic pH regulators acting via V-ATPase – S. cerevisiae, pHLuorin, HTS validation (AID 504600; in the data active = response above about 15%;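 also: plate controls were DMSO for no effect and reference compound for full effect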). Conditions: V-ATPase proton transport, at 10 µM, stronger effect = higher value.
Assay [13] concerns anti-desmoglein-3 scFv antibody binding to human DSG3. Briefly: blockers of pathogenic pemphigus antibody–desmoglein-3 binding – biochemical, validation compound set, bead-based, flow cytometry, pilot screen (AID 588368;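 active = binding below the plate cutoff, the plate median minus 3 SD, with a reading above zero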;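 also: signal is the median channel fluorescence of bead-bound GFP antibody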). Conditions: Protein G beads, DSG3-Fc, scFv-GFP binding, at 10 µM, stronger effect = lower value.
The nature of assay [14]: Nile Red efflux blockade in pump-expressing yeast – validation compound set, multiplex, phenotypic, pilot screen (AID 588506;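 active = efflux inhibition above 0.42, the validation set average plus 4 SD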;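 also: Nile Red retained in cells so higher fluorescence means more efflux inhibition; 0 = negative control wells and 1 = enniatin B 25 µM full block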). The conditions noted are these: S. cerevisiae pump-expressing triplex, Nile Red efflux flow cytometry; at 10 µM; stronger effect = higher value; the pumps come from Candida albicans.
The target of assay [15] is ATP-binding cassette sub-family B member 6 (Homo sapiens) (UniProt Q9NP58). Put plainly: blockers of ABCB6-driven porphyrin uptake – K562-ABCB6 cells, flow cytometry, validation set, pilot screen (AID 588550;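 active = inhibition above the screen-wide mean plus 3 SD, about 51%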;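 also: 0% = DMSO wells and 100% = benzethonium chloride 70 µM positive control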). The conditions noted are these: K562-ABCB6 porphyrin accumulation, 1 h, at 10 µM, stronger effect = higher value.
Assay [16] is described as follows: AML differentiation inducers, ER-HoxA9 marrow cells – cell-based, GFP/MAC1 double positive, flow cytometry, validation set, primary screen (AID 588685;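 active = differentiation response of at least 50%, scaled between solvent and reference control, from cells with both markers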;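 also: compound exposure lasts four days before antibody staining and flow analysis; 0% = DMSO wells and 100% = 5 µM fulvestrant positive control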). The conditions noted are these: stronger effect = higher value, normalized: vehicle 0, fulvestrant 100.

AP-2 complex subunit beta (Homo sapiens), sequence (P63010 whole entry, looked up, the tested form may be a part, one chain of several): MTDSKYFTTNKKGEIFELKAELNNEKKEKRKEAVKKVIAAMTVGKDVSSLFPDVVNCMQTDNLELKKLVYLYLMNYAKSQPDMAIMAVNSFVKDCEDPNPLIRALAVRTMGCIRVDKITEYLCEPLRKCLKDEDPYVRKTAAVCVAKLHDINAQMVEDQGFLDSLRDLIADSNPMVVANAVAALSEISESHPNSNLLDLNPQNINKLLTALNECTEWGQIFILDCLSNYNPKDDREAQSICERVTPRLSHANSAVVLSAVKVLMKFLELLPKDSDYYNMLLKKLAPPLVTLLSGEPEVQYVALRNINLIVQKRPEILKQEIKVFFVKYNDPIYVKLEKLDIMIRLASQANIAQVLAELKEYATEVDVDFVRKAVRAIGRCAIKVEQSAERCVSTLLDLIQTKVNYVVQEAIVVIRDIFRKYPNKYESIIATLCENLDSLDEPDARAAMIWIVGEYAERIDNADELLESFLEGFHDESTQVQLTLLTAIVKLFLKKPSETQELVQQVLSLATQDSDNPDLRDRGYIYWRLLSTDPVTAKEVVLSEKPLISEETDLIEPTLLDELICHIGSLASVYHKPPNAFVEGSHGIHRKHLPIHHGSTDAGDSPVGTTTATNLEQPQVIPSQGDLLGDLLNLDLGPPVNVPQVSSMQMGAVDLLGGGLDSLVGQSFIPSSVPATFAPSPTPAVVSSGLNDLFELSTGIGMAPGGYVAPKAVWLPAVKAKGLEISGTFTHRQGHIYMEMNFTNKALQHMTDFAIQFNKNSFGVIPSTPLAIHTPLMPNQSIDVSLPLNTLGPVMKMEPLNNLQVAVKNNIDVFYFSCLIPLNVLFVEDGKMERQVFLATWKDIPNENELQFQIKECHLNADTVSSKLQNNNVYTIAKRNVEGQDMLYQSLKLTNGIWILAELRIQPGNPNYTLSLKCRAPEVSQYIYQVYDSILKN
Integrin beta-1 (Homo sapiens) + Integrin alpha-4 (Homo sapiens), sequence (P05556 whole entry, looked up): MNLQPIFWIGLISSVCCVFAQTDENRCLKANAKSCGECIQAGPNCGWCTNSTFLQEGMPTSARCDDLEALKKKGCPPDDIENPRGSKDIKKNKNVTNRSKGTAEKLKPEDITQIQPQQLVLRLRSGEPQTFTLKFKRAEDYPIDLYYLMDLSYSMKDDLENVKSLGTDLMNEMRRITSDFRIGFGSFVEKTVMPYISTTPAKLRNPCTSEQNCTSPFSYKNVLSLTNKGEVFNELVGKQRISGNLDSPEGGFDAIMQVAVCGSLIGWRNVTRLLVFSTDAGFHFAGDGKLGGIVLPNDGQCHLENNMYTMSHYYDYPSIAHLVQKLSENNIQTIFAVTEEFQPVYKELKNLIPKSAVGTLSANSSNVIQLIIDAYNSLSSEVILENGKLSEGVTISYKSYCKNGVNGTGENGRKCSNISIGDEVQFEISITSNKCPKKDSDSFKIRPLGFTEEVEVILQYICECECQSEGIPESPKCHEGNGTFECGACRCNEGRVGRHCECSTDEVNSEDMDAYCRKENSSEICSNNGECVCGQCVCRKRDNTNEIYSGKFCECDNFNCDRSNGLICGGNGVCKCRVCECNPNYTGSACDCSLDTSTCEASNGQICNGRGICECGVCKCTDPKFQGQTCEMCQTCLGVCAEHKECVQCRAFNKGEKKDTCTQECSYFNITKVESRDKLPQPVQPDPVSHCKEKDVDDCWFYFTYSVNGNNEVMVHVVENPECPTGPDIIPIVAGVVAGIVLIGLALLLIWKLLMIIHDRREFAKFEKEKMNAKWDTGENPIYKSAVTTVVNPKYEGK
Integrin beta-1 (Homo sapiens) + Integrin alpha-4 (Homo sapiens), sequence (P13612 whole entry, looked up): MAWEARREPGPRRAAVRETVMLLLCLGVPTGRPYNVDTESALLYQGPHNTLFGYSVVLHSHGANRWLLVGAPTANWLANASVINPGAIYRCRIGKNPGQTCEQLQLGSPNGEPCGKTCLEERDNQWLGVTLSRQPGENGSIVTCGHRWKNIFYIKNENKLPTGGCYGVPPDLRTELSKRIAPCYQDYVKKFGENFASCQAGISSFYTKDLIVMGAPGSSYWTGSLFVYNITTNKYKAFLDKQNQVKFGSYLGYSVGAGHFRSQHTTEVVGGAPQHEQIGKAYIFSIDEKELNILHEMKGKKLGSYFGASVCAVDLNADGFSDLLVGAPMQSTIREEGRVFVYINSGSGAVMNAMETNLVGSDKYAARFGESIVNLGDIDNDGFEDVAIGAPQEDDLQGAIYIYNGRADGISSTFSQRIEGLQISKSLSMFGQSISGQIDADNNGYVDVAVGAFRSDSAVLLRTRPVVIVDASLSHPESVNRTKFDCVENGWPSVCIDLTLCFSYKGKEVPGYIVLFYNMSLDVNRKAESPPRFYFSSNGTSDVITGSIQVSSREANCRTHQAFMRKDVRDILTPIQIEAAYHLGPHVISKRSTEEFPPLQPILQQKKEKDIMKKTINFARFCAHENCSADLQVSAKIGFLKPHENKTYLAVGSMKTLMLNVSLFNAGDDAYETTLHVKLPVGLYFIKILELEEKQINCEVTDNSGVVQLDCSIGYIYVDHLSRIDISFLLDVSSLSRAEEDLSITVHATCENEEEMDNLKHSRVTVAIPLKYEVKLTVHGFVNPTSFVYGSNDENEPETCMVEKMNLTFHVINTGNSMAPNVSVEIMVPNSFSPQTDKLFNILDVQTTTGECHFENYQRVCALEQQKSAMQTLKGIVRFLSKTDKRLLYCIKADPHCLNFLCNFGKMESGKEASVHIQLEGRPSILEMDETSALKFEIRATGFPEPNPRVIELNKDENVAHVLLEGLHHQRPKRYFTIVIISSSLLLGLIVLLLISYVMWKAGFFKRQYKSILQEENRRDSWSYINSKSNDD
Beta-adrenergic receptor kinase 1 (Homo sapiens), sequence (P25098 whole entry, looked up): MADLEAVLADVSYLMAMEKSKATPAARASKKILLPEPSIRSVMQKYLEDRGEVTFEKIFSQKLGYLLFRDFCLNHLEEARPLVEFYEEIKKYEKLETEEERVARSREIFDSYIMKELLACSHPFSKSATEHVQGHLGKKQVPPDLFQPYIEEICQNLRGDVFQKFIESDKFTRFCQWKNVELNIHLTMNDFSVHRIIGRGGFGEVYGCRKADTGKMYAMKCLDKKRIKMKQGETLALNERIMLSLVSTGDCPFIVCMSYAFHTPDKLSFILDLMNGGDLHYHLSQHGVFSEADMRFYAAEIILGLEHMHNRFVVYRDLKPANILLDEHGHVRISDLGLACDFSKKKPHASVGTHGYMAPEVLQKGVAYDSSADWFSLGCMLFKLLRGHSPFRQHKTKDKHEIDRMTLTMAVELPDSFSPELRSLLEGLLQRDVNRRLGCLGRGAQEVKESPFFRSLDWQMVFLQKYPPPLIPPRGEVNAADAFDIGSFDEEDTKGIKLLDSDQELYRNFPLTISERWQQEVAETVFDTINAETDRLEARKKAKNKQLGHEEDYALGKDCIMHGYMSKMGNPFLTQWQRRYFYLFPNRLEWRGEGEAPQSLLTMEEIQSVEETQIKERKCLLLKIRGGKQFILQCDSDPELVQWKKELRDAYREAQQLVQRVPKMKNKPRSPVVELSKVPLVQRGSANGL
ATP-binding cassette sub-family B member 6 (Homo sapiens), sequence (Q9NP58 whole entry, looked up): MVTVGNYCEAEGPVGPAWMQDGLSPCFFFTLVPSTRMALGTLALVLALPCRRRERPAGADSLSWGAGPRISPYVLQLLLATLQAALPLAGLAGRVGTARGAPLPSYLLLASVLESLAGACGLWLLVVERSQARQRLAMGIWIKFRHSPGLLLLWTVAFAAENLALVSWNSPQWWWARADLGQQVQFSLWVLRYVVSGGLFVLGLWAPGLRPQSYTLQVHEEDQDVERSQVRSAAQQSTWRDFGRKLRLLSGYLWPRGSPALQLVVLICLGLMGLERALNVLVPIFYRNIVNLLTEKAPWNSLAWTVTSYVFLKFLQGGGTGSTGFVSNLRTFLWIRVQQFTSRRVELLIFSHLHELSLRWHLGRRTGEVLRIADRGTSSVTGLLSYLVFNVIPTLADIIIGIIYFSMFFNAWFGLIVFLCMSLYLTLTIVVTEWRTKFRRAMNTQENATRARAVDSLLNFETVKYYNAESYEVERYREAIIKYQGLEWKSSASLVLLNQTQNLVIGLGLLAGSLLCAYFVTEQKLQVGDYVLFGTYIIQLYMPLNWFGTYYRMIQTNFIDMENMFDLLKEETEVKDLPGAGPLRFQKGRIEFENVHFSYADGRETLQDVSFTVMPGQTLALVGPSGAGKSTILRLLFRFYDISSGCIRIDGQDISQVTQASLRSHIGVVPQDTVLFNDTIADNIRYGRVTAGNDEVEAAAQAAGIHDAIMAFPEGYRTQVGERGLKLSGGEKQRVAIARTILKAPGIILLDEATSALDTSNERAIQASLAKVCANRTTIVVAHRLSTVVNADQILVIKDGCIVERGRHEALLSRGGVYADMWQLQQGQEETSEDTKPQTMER
Beta-2 adrenergic receptor (Homo sapiens), sequence (P07550 whole entry, looked up): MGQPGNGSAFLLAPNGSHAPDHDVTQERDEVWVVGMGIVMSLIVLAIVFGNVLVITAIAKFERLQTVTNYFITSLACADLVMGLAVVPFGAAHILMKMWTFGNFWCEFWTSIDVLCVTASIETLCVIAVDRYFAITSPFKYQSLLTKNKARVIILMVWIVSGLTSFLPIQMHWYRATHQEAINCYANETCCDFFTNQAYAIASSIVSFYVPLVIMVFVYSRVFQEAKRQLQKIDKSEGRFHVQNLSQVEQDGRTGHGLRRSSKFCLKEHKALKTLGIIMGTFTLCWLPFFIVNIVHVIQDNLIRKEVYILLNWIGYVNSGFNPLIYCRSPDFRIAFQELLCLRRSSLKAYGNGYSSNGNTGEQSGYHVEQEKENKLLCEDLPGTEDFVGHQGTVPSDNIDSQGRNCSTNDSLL

On to `Cc1ccc2nc(N=C(N)N)nc(C)c2c1`, for which the percent of DMSO control GFP in assay [1] is 111% (inactive). Besides, the GFP response vs DMSO in assay [2] is 107% (inactive); in [4], 114% (inactive). In addition, in assay [3], the percent response of DMSO control was 110% (inactive). Besides, the GFP response, % of DMSO in [5] is 118% (inactive). Further, the double positive events in [6] was found to be 58.7%. Moreover, the vesicle binding response in assay [6] was 124% (inactive). The inhibition is -13.2% (inactive) in assay [7], 0.05% (inactive) in [11] and 5% (inactive) in assay [15]. Besides, in [8], the superoxide response (% of plate) is 91.5% (inactive). In [9], the aptamer binding inhibition was -1% (inactive). For the same compound, the response was -5.11% (inactive) in assay [10] and 5.97% (inactive) in assay [12]. Also, the binding (% of control) in assay [13] was 109% (inactive). For the same compound, the efflux inhibition (fraction of control) in [14] is -0.02 (inactive). Also, the differentiation response in assay [16] was -8.96% (inactive).
On to `COC(=O)c1ccccc1NC(=O)NCc1ccccc1`, for which the percent of DMSO control GFP in [1] was 96.3% (inactive). Besides, the GFP response vs DMSO is 131% (inactive) in [2] and 85.8% (inactive) in [4]. In [3], the percent response of DMSO control is 104% (inactive). For the same compound, the GFP response, % of DMSO in [5] was 87.3% (inactive). The same compound came in with a double positive events in [6] of 63%. Further, the vesicle binding response in assay [6] was 165% (inactive). Moreover, the inhibition in [7] is -0.33% (inactive); in [11], 0.05% (inactive); in assay [15] it was 15% (inactive). Moreover, in assay [8], the superoxide response (% of plate) is 99% (inactive). Also, the aptamer binding inhibition in [9] is 6% (inactive). The response was -13.3% (inactive) in [10] and 1.35% (inactive) in assay [12]. The binding (% of control) in [13] is 104% (inactive). The efflux inhibition (fraction of control) in [14] is -0.28 (inactive). The differentiation response in assay [16] was 0% (inactive).
On to `CC(C)(C)C(=O)NC(=S)NNC(=O)c1ccncc1`, for which the percent of DMSO control GFP in [1] was 98.2% (inactive). Further, the GFP response vs DMSO was 104% (inactive) in assay [2] and 127% (inactive) in [4]. In addition, in assay [3], the percent response of DMSO control is 101% (inactive). The GFP response, % of DMSO in [5] was 109% (inactive). In assay [6], this compound had a double positive events of 57.3%. In addition, the vesicle binding response in [6] is 185% (inactive). Besides, the inhibition in assay [7] is -7.08% (inactive); in assay [11], -3.36% (inactive); in [15], -5% (inactive). Further, the superoxide response (% of plate) in assay [8] was 88.6% (inactive). In assay [9], the aptamer binding inhibition was -5% (inactive). In addition, the response in assay [10] was -25% (inactive); in [12] it was 2.56% (inactive). For the same compound, in assay [13], the binding (% of control) is 105% (inactive). Besides, the efflux inhibition (fraction of control) in assay [14] is -0.04 (inactive). Further, the differentiation response in [16] was -7.94% (inactive).
For `COc1ccc(CN2CCCCC2C(=O)Nc2ccc(OC)c(OCC(C)C)c2)cc1OC` (stereo not drawn), the percent of DMSO control GFP in [1] is 100% (inactive). Besides, the GFP response vs DMSO in assay [2] was 103% (inactive); in assay [4], 90.7% (inactive). Besides, the percent response of DMSO control in [3] is 101% (inactive). Moreover, in assay [5], the GFP response, % of DMSO is 104% (inactive). This compound yielded a double positive events in assay [6] of 54.3%. Besides, the vesicle binding response in assay [6] is 29% (active). The inhibition was -0.45% (inactive) in assay [7], 18.5% (inactive) in [11] and 4% (inactive) in assay [15]. Besides, the superoxide response (% of plate) in [8] is 95% (inactive). Besides, the aptamer binding inhibition in assay [9] is 2% (inactive). The response in [10] was -10.2% (inactive); in [12], -0.65% (inactive). For the same compound, in assay [13], the binding (% of control) is 95.9% (inactive). The efflux inhibition (fraction of control) in assay [14] was -0.35 (inactive). Besides, the differentiation response in assay [16] was 2.2% (inactive).

The values above are taken from PubChem BioAssay.
